The source of these data is PubChem BioAssay (NCI).

Compounds without any hit were thinned out: in the full panel of roughly 83,000, 20% have a hit.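 Method: cells in 96-well plates; compound added at one concentration; 48 h incubation; percent growth measured; values under 10 scored active.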 Values without a mark were called inactive. Active and inactive are the calls of the source.

Holding throughout (assay): NCI-60 one-dose screen, 48 h (100 = growth as untreated, 0 = no growth, -100 = all killed)
Common to all, as to settings: 10 µM unless noted

The subject of assay [1] is NCI-H23 lung.
Assay [2] deals with NCI-H226 lung.
The test system of assay [3] is NCI-H322M lung.
The subject of assay [4] is HOP-62 NSCLC.
The subject of assay [5] is HOP-92 NSCLC.
Assay [6] concerns NCI-H522 lung.
In assay [7] the test system is A549/ATCC NSCLC.
For assay [8], the system named is 786-0 renal.
In assay [9] the test system is COLO 205 colon.
In assay [10] the test system is DU-145 prostate.
The test system of assay [11] is K-562 leukemia.
For assay [12], the system named is MALME-3M melanoma.
Assay [13] relates to MDA-MB-231 breast.
The subject of assay [14] is RXF 393 renal.
For assay [15], the system named is SF-268 CNS.
The subject of assay [16] is SF-295 CNS.
Assay [17] has as its system SF-539 CNS.
The test system of assay [18] is UACC-257 melanoma.
In assay [19] the test system is M14 melanoma.

`CCCCn1c(=O)c(/C=C/C(=O)/C=C/c2ccc(OC)cc2)cc2cc(Cl)ccc21`: the growth is 48.6% in assay [1]; 70% in assay [2]; 72.7% in [3]; 102% in [4]; 102% in assay [5]; 56.3% in [6]. Besides, the growth in [7] is 51.1%; in assay [8], 28.4%; in assay [9] it was 88.3%; in assay [10], 53.5%; in assay [11] it was 25.2%; in [12], 119%. Further, the growth in [13] is 83.8%; in [14] it was 84.5%; in assay [15], 42.6%; in assay [16], 19.9%; in assay [17], 91.8%; in [18] it was 92.1%. The growth in [19] was 95%.

As for `Cc1ccc(-c2nc(C#N)c(S(=O)(=O)N(C)CCO)o2)cc1`, the growth in assay [1] was 80.3%; in assay [2], 124%; in [3] it was 93.3%; in assay [4] it was 97.7%; in assay [5], 88.9%; in [6], 17.5%. Moreover, the growth is 99% in assay [7]; 79.6% in assay [8]; 44.3% in assay [9]; 90.2% in assay [10]; 25% in assay [11]; 60.1% in assay [12]. The growth in assay [13] was 81.4%; in assay [14], 107%; in assay [15] it was 72.6%; in assay [16] it was 104%; in [17] it was 43%; in assay [18] it was 77.9%. Besides, the growth in assay [19] is 61.7%.

As to `CC(C)(C#N)c1cc(F)cc(C(=O)Nc2cc(Nc3ncccc3-c3ncnc4nc[nH]c34)ccc2F)c1`, the growth in assay [1] is 16.8%; in assay [2], 41.3%; in [3], 53.3%; in [4], 44.9%; in assay [5] it was -0.389% (active); in assay [6], 7.73% (active). Further, the growth in assay [7] is 42.1%; in [8], 63%; in assay [9] it was 6.56% (active); in assay [10], 56.1%; in assay [11] it was 5.97% (active); in [12], -28.4% (active). The growth is 22.4% in assay [13]; 34.1% in assay [14]; 60.6% in assay [15]; 46.1% in assay [16]; 20.8% in assay [17]; 23.7% in assay [18]. Moreover, in assay [19], the growth was 5.28% (active).

`O=c1nc(-c2ccccc2)c2cc(-c3ccc(N4CCCC4)nc3)ccc2[nH]1`: the growth in [1] is 73.1%; in assay [2], 77.2%; in [3] it was 82.6%; in [4] it was 62.6%; in assay [5], 61.4%; in assay [6], 37.6%. In addition, the growth in assay [7] is 59.7%; in assay [8], 69.5%; in assay [9], 88.3%; in assay [10] it was 85%; in assay [11] it was 16.4%; in assay [12], 89.6%. Further, the growth in assay [13] was 59.8%; in assay [14], 81.2%; in [15], 83.2%; in assay [16], 39.4%; in [17], 73.8%; in assay [18] it was 88.6%. For the same compound, the growth in [19] was 47.9%.

With `Cc1nc2sc(C(=O)Nc3cccc4ccccc34)c(N)c2cc1C(C)O` (configuration not stated), the growth in assay [1] was 26.2%; in [2] it was 70.7%; in [3], 44.8%; in [4], 39.8%; in assay [5] it was 83.7%; in [6] it was -15.9% (active). The growth in assay [7] was 22.7%; in [8], 34.1%; in assay [9], -5.28% (active); in [10], 13.6%; in [11] it was 8.19% (active); in [12], 85.1%. The growth in [13] was 33.1%; in assay [14], 21.7%; in [15] it was 51.4%; in assay [16] it was 10.8%; in [17], 0.0649% (active); in [18], 64%. The growth in assay [19] was 15.4%.

Consider `COc1ccc2[nH]c(=O)c(/C=C/C(=O)/C=C/c3ccc(O)c(OC)c3)cc2c1`, for which the growth was 5.43% (active) in assay [1]; 36.8% in assay [2]; 78.8% in assay [3]; 85% in assay [4]; 98.3% in [5]; 29% in assay [6]. For the same compound, the growth was 22.6% in assay [7]; -42.7% (active) in assay [8]; 29.6% in assay [9]; 8.26% (active) in assay [10]; 4.67% (active) in [11]; 52.8% in [12]. Further, the growth in assay [13] is 18.3%; in assay [14], -76.7% (active); in [15] it was 9.98% (active); in [16], 17.5%; in assay [17], 8.47% (active); in assay [18], 40.3%. For the same compound, the growth in assay [19] was -32.4% (active).

For `CCOC(=O)c1cnn(-c2nc(-c3ccc(F)cc3)c(C#N)c(N3CCOCC3)n2)c1N`, the growth in assay [1] is 103%; in [2], 92.1%; in assay [3], 105%; in assay [4], 111%; in assay [5], 98.7%; in assay [6], 90.6%. Moreover, the growth in [7] was 93.9%; in assay [8] it was 82.5%; in assay [9], 107%; in [10], 102%; in [11], 91.8%; in assay [12] it was 107%. Moreover, the growth in assay [13] was 107%; in assay [14] it was 122%; in assay [15], 98.7%; in assay [16], 101%; in [17] it was 97.2%; in assay [18], 106%. For the same compound, in assay [19], the growth is 106%.

`C=C(C)[C@@H]1CC[C@]2(C(=O)N3CCN(C)CC3)CC[C@]3(C)[C@H](CC[C@@H]4[C@@]5(C)C/C(=C/c6ccco6)C(=O)C(C)(C)[C@@H]5CC[C@]43C)[C@@H]12`: the growth in [1] is 79.9%; in assay [2], 86.4%; in assay [3] it was 79.9%; in [4] it was 73.6%; in [5] it was 55.7%; in [6], 74%. Also, the growth is 60.6% in assay [7]; 71.2% in [8]; 74.6% in assay [9]; 84.3% in assay [10]; 36.2% in assay [11]; 66.8% in [12]. The growth is 58.8% in [13]; 45.2% in assay [14]; 68.9% in [15]; 18.9% in assay [16]; 62% in assay [17]; 48.6% in [18]. For the same compound, the growth in assay [19] is 59.9%.
